Shown are actives, neighbours in structure and some others; about 12% of the full set was active somewhere.
PLK1 PBD inh = blocks phosphopeptide binding to human PLK1 polo-box domain | Potency, µM, actives largely listed as inhibitors | 360,000 tested, 2.8% active | Plk1 PBD binding of FITC phosphopeptide, fluorescence polarization; note: series mostly up to about 57 µM; nearly all actives have a fitted effect of over 65% in size
G9a inh = G9a (human) methyltransferase inhibition. Q96KQ7. G9a H3K9 monomethylation, AlphaScreen, 2 h. 350,000 tested, 8.8% active. Potency, µM (highest dose often 102 µM), actives largely listed as inhibitors; note: nearly all actives have a fitted effect of over 75% in size
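G9a (20 nM) preincubated 15 min RT with compounds, then 500 nM biotinylated H3K9 peptide and 20 uM SAM added; 2 h RT reaction. Monomethyl-H3K9 product detected by AlphaScreen with anti-H3K9me1 antibody, streptavidin donor and anti-rabbit IgG acceptor beads.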
PI5P4Ka inh = blocks human PI5P4K alpha kinase activity; 330,000 tested, 1.2% active; PI5P4Kalpha enzyme, ADP-Glo luminescence, 60 min; stronger effect = lower value; AID 652105; max response, %; active = max response of -50% or lower; inconclusive = between -30% and -50%; inactive = -30% or higher; note: value at the top dose of about 77 µM
Target sequence (P48426 whole entry, looked up): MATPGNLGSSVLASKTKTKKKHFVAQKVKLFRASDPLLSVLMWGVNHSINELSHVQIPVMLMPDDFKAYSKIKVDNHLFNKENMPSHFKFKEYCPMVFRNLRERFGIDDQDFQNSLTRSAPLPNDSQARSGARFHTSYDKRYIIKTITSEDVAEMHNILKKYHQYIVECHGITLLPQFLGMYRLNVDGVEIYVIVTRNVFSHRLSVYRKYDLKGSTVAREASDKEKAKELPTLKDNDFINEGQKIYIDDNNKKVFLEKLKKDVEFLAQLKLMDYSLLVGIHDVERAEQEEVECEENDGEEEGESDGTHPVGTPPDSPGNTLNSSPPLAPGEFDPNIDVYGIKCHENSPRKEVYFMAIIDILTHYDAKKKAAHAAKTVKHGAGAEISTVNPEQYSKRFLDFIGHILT
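Controls without substrate or without enzyme flank wells where PI5P4Kalpha converts substrate using 5 microM ATP (final). Incubation lasts 60 minutes at room temperature; ADP formed is read by ADP-Glo luminescence.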
HP1b binding inh = inhibitors of HP1-beta chromodomain binding to methylated histone tails | 390,000 tested, 0.56% active | Potency, µM (series often up to 114 µM), most hits filed as inhibitors | AID 540317 | AlphaScreen HP1-beta / biotin-H3K9me3 peptide binding | P83916; note: nearly all actives have a fitted effect of over 70% in size
Target sequence (P83916 whole entry, looked up): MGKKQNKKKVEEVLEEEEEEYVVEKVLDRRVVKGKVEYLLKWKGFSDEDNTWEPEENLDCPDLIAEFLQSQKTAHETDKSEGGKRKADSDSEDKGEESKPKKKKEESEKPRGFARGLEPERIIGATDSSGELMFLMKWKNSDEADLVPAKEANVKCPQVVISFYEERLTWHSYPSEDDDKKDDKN
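Compound inhibition of the preformed complex between 50 nM HP1-beta and 50 nM biotinylated H3K9me3 peptide was read by AlphaScreen. Buffer was PBS pH 7.4 with 0.01% Tween-20. Incubations ran 30 min at room temperature, with 10 ug/mL donor/acceptor beads.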
JMJD2A Tudor = inhibitors of human JMJD2A Tudor domain; 390,000 tested, 4.4% active; Potency, µM (doses to about 114 µM), actives largely listed as inhibitors; AlphaScreen JMJD2A-Tudor / H3K4me3 peptide binding; AID 504339; O75164; note: nearly all actives have a fitted effect of over 50% in size
BAZ2B block = blocks human BAZ2B | 360,000 tested, 4.4% active | Potency, µM (titrated, usually from 114 µM), actives largely listed as inhibitors | AID 504333 | AlphaScreen BAZ2B-H3K14Ac peptide displacement; note: nearly all actives have a fitted effect of over 60% in size
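In this displacement format the biotinylated H3(5-23) peptide acetylated at Lys14 serves as ligand at 50 nM, with BAZ2B at 50 nM in PBS pH 7.4 containing 0.01% Tween-20. Donor and acceptor beads are 10 ug/mL final.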
Large screens that a line does not name were inactive. Unless noted, calls come from the whole dose curve; as a rule, active = well fitted curve in the direction sought with a large enough effect; inconclusive = small, poorly fitted or top-dose-only effect, or another doubt; inactive = no such curve, though single readings can be large; an effect the other way counts as inactive or inconclusive.

CN(C)C(CNC(=O)c1cc(S(=O)(=O)N(C)c2ccc(F)cc2)ccc1Cl)c1ccco1 (stereo unspecified)	none
COc1cccc(S(=O)(=O)N2C[C@H](O)COC[C@H]3O[C@@H](CC(=O)N4CCN(C)CC4)CC[C@@H]32)c1	none (no result: G9a inh, HP1b binding inh, JMJD2A Tudor, BAZ2B block)
CC(C)CCNC(=O)c1ccc2c(c1)N(Cc1ccccc1F)C(=O)c1ccccc1S2(=O)=O	none (no result: PLK1 PBD inh, PI5P4Ka inh)
O=C1COc2ccc(C(=O)CCl)cc2N1	PLK1 PBD inh 1.9µM (no result: G9a inh)
COc1ccc(-c2csc(NCCc3nc4cc(Cl)c(Cl)cc4n3CCCO)n2)cc1	none (no result: G9a inh, BAZ2B block)
C#CCOCCOCCOCCNc1nc(N2CCN(C(=O)[C@H](CCCN=C(N)N)n3cc(C(N)[C@@H](C)CC)nn3)CC2)nc(N2CCN(C(=O)[C@H](CCC(=O)O)n3cc([C@@H](N)CC(N)=O)nn3)CC2)n1 (stereo partly specified)	JMJD2A Tudor 50µM (no result: G9a inh, BAZ2B block)
CCN1CCN(c2ccc(S(=O)(=O)N3CCCCC3)cc2NC(=O)c2cccc(C(F)(F)F)c2)CC1	G9a inh 12.6µM
COc1ccc(-c2nnc3n2N=C(c2ccc(OC)c(OC)c2)CS3)cc1	none (no result: PLK1 PBD inh, G9a inh, PI5P4Ka inh, HP1b binding inh, BAZ2B block)
S=C(Nc1ccccc1)c1ccccn1	HP1b binding inh inconclusive, JMJD2A Tudor 56µM, BAZ2B block 35µM
COC(=O)c1sc(=S)n(-c2cccc(Cl)c2)c1N	PLK1 PBD inh 8.4µM (no result: PI5P4Ka inh)
CCNc1ncc2nc(-c3cccs3)c(=O)n(C)c2n1	none (no result: PLK1 PBD inh, PI5P4Ka inh, HP1b binding inh, JMJD2A Tudor, BAZ2B block)
COc1cc(OC)cc(-c2nnc(Sc3ccc(C=O)cc3[N+](=O)[O-])o2)c1	G9a inh 25µM, BAZ2B block inconclusive (no result: PLK1 PBD inh, PI5P4Ka inh, HP1b binding inh, JMJD2A Tudor)
CNC(=O)c1ccc2nc(-c3ccccc3)c(-c3ccccc3)nc2c1	none (no result: PLK1 PBD inh, G9a inh, PI5P4Ka inh, BAZ2B block)
Nc1cc(=O)[nH]c(SCC(=O)Nc2cc(S(=O)(=O)N3CCCCCC3)ccc2Cl)n1	none (no result: G9a inh, BAZ2B block)
CC(=O)N1CCc2cc(S(=O)(=O)CCC(=O)NCCc3ccc(Cl)cc3)ccc21	none
Cc1nnc(C)c2c(C)n(-c3cccc4cccnc34)c(C)c12	G9a inh 71µM, BAZ2B block inconclusive (no result: PLK1 PBD inh, PI5P4Ka inh, HP1b binding inh, JMJD2A Tudor)
Oc1c(Br)cc(C2N=C(c3ccccc3)NO2)cc1Br (stereo unspecified)	PLK1 PBD inh 12µM, PI5P4Ka inh -56
C#CCOCCOCCOCCNc1nc(N2CCN(C(=O)[C@H](C)n3cc(CCCN=C(N)N)nn3)CC2)nc(N2CCN(C(=O)[C@H](CCCCN)n3cc(CCCC)nn3)CC2)n1	G9a inh 4.5µM, BAZ2B block inconclusive (no result: PLK1 PBD inh, PI5P4Ka inh, HP1b binding inh, JMJD2A Tudor)
O=C1CCCC2=C1C(c1ccco1)Nc1ccc3ccccc3c12 (stereo unspecified)	PLK1 PBD inh 24µM, G9a inh 16µM, PI5P4Ka inh -64, HP1b binding inh 50µM, JMJD2A Tudor 40µM, BAZ2B block 13µM
COc1ccccc1OCC(=O)NC1CCSc2ccccc21 (stereo unspecified)	none
O=C(c1cccc(-c2ccccc2F)c1)N1CC[C@@H](N2CCC(O)CC2)[C@H](O)C1	none
CCOC(=O)/C=C/C(=O)Nc1cc(S(=O)(=O)Nc2ccc(OC)cc2)ccc1N1CCOCC1	G9a inh 45µM
CCOC(=O)C(=CNc1ccc(C(F)(F)F)cc1Cl)C(=O)OCC	none
Cc1cc(C(=O)OCC(=O)Nc2ccccc2C#N)c(C)o1	G9a inh inconclusive
O=C(NNC(=O)C1CCCC1)c1ccccc1F	none
CC(CS(=O)(=O)c1ccc2c(c1)NC(=O)CS2)C(=O)NCc1ccccc1Cl (stereo unspecified)	PLK1 PBD inh inconclusive, G9a inh inconclusive, PI5P4Ka inh inconclusive, HP1b binding inh 12.6µM, JMJD2A Tudor 25.1µM, BAZ2B block 14.1µM
Cc1ccc(CNC(=O)Nc2ccc(OC(F)(F)F)cc2)n1C	G9a inh 50µM, BAZ2B block inconclusive
S=c1[nH]nc(C2COc3ccccc3O2)o1 (stereo unspecified)	PLK1 PBD inh inconclusive, G9a inh 32µM
Cc1cc(Cl)ccc1OCC(=O)n1cc(C(=O)c2cc(Cl)ccc2O)cn1	G9a inh 79µM (no result: PLK1 PBD inh, PI5P4Ka inh, HP1b binding inh, JMJD2A Tudor)
COc1ccc(O)c(-c2cc(-c3ccc(F)cc3)n[nH]2)c1	G9a inh inconclusive, JMJD2A Tudor inconclusive, BAZ2B block inconclusive
C#CCOCCOCCOCCNc1nc(N2CCN(C(=O)[C@H](CCC(=O)O)n3cc(C(N)Cc4ccc(O)cc4)nn3)CC2)nc(N2CCN(C(=O)[C@H](Cc3ccc(O)cc3)n3cc(C(N)CC(C)C)nn3)CC2)n1 (stereo partly specified)	G9a inh inconclusive, BAZ2B block 35.5µM (no result: PLK1 PBD inh, PI5P4Ka inh, HP1b binding inh, JMJD2A Tudor)
CCc1nc2c(OCc3cccc(Cl)c3)cccn2c1N(C)C(=O)C1CC1	none (no result: G9a inh, HP1b binding inh, JMJD2A Tudor, BAZ2B block)
Cc1cc(OC(C)C(=O)Nc2ccccc2C(=O)N2CCCC2)ccc1Cl (stereo unspecified)	none
COc1cccc(/C(C)=N/N=C(\C)c2cccc(OC)c2)c1	none
N=c1sccn1CC(=O)Nc1ccc(SC(F)F)cc1	PLK1 PBD inh 24µM, G9a inh 50µM
COc1ccc(CNc2cc(-c3cccnc3)ncn2)c(OC)c1	none (no result: PLK1 PBD inh, PI5P4Ka inh, HP1b binding inh, JMJD2A Tudor, BAZ2B block)
Cn1cc(C(=O)NCCc2ccccc2)c(=O)c2cc(S(=O)(=O)N3CCCCCC3)ccc21	none (no result: PLK1 PBD inh, PI5P4Ka inh, BAZ2B block)
CC(O)CNCCNCc1cccs1 (stereo unspecified)	G9a inh 5.6µM, JMJD2A Tudor inconclusive
CN(C)CCCN1C(=O)C(=O)/C(=C(/O)c2ccccc2)C1c1ccccn1 (stereo unspecified)	none (no result: PLK1 PBD inh, PI5P4Ka inh, HP1b binding inh, JMJD2A Tudor)
O=C(Cc1ccccc1)NCc1ccccn1	none
O=C(Cn1cc([N+](=O)[O-])ccc1=O)NCC(=O)Nc1ccc(F)c(F)c1F	none (no result: G9a inh, BAZ2B block)
COc1ccc(NS(=O)(=O)c2cccc(C(=O)NN=Cc3ccc(OC)cc3OC)c2)cc1	none (no result: G9a inh, BAZ2B block)
O=C(OCC(=O)c1cccs1)c1ccccc1	G9a inh inconclusive
CCCS(=O)(=O)N1CCCC(C(=O)NCCCOC)C1 (stereo unspecified)	none (no result: PLK1 PBD inh, PI5P4Ka inh)
COc1cc2c(cc1NC(=O)C(Cl)Cl)-c1ccc(NC(=O)C(Cl)Cl)cc1C2	HP1b binding inh inconclusive, JMJD2A Tudor inconclusive (no result: G9a inh, BAZ2B block)
Cc1nn(S(=O)(=O)c2ccc(C(C)C)cc2)c(C)c1S(=O)(=O)N1CCOCC1	G9a inh 35µM, JMJD2A Tudor 79µM, BAZ2B block inconclusive
Nc1ccc2ccccc2c1N=Nc1ccccc1	HP1b binding inh 13µM, JMJD2A Tudor 13µM (no result: G9a inh, BAZ2B block)
COc1ccc(S(=O)(=O)c2cn(Cc3ccccc3)c3cc(N4CCCC4)c(F)cc3c2=O)cc1	none (no result: PLK1 PBD inh, PI5P4Ka inh)
CCNc1ccc(S(N)(=O)=O)cc1[N+](=O)[O-]	G9a inh 3.55µM
CCC(=O)N1CCc2cc(S(=O)(=O)CCC(=O)Nc3ccc(F)c(F)c3)ccc21	BAZ2B block 56µM
COc1ccc(CNS(=O)(=O)CCNC(=O)c2cccc(OC)c2)cc1	G9a inh 50.1µM
COCC(C)NC(C(=O)Nc1cccc(C(C)=O)c1)c1ccccc1 (stereo unspecified)	none

Bioassay records (PubChem BioAssay)
